Screening data from PubChem.
AI-2 QS mod: modulates the Vibrio harveyi AI-2 quorum sensing system; Vibrio harveyi JMH597 AI-2 luminescence/OD600 ratio, 9 h; hits give low values; strain lacks LuxN and CqsS sensors; 0 = neutral-control median; activity change, % at 7.5 µM; hit rate 0.4% among 300,000; AID 2094; in the data active means activity change below about -75%, passing the limit was not always enough; inconclusive means no clear call, values can overlap the other calls;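 further: luminescence divided by OD600 gain over 9 h not by final OD600 alone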
PHOSPHO1 block: PHOSPHO1 (human) inhibition. recombinant PHOSPHO1, absorbance phosphatase assay. inhibition, % at 13.3 µM. hit rate 1.1% among 290,000; in the data active means inhibition above about 60%
Target sequence (Q8TCT1 whole entry, looked up): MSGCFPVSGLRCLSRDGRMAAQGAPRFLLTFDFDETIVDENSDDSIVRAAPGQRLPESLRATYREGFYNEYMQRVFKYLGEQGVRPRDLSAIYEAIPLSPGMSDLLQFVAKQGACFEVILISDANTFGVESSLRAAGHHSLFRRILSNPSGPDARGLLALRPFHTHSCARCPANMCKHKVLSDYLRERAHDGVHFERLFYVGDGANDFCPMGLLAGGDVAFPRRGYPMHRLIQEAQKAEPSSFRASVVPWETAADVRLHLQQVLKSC
MLLE-PAM2 inh: inhibitors of microRNA-mediated deadenylation, human PABP1 MLLE binding; P11940; inhibition, % at 20 µM; AID 588489; GST-MLLE / FITC-PAM2 fluorescence polarization; hit rate 0.36% among 360,000; in the data active means inhibition above about 35%, passing the limit was not always enough;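 further: plate controls were DMSO wells with GST-MLLE for no effect and wells lacking GST-MLLE protein for full effect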
PABP FP inh: blocks human PABP binding to poly(A) RNA. P11940. AID 2014. hit rate 1% among 290,000. calls only at 35 µM. fluorescence polarization;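 further: calls also rest on retests at 20 µM and on dose response follow-up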
eIF4H FP inh: inhibitors of RNA binding by human eIF4H; eIF4H fluorescence polarization binding assay; inhibition, % at 35 µM; hit rate 0.94% among 290,000; AID 2012;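 further: calls also rest on retests at 20 µM and on dose response follow-up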
ABCB6 inh 2: human ABCB6 transporter inhibition | Q9NP58 | K562-ABCB6 porphyrin accumulation, flow cytometry, 1 h; hits give low values | fluorescence ratio to DMSO, % at 10 µM | hit rate 0.19% among 360,000;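 active means fluorescence ratio to DMSO below 75%, the collection mean minus 3 SD; inconclusive means too few cells collected in the well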;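 further: signal is porphyrin accumulated inside mitochondria; 100% equals median channel fluorescence of DMSO control wells; lower ratio means ABCB6 inhibition with less porphyrin fluorescence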
* marks the source's active call; other numbers are inactive results; i = inactive; u = inconclusive; x = not tested or not shown; + = active, no number. Only some compounds are listed: those with a hit (about 2.6% of all), similar ones and a draw of the others. Unless noted, how the calls were made is not given here.

SMILES | AI-2 QS mod | PHOSPHO1 block | MLLE-PAM2 inh | PABP FP inh | eIF4H FP inh | ABCB6 inh 2
C[C@@H]1CNC(=O)c2c(C(=O)Nc3ccc(CNC(=O)OC(C)(C)C)cc3)ncn21 | x | x | 2 | x | x | 94
S=c1[nH]nc(-c2ccc(Br)o2)n1Cc1ccccc1 | -4 | -36 | 10 | i | -1 | 100
CN(C)S(=O)(=O)c1cccc(-c2nn(-c3ccccc3)cc2/C=C2\SC(=S)NC2=O)c1 | x | -8 | -82 | + | u | 89
CCCCN1C(=O)C(CC(=O)NC2CCCCC2)CC(C(=O)N2CCCCCC2)=C1C (centres undefined) | x | x | x | x | x | 101
COc1c2c(c(OC)c3c1c(=O)c1ccccc1n3C)OCO2 | x | x | 19 | x | x | 91
CCCCn1nnnc1C1(C)CCC(=O)N1CCc1ccc(OC)c(OC)c1 (centres undefined) | x | x | x | x | x | 93
CCCCNC(=O)C1(C)CCN1C(=O)c1ccc2sccc2c1 (centres undefined) | x | x | 6 | x | x | 103
S=c1nc(-c2ccc(Cl)cc2)[nH][nH]1 | x | 28 | 21 | i | -8 | 99
O=S(=O)(c1ccc(Cl)cc1)N1CCSC1c1ccco1 (centres undefined) | 26 | 68* | 24 | i | 1 | 100
O=C(CSc1nc2ccccc2[nH]1)c1ccc(Cl)s1 | 6 | 103* | -88 | i | 4 | 99
CN1C(=O)/C(=C2\SC(=S)N(CC3CCCO3)C2=O)c2ccccc21 (centres undefined) | x | 3 | x | i | 6 | x
Cc1ccc(C(=O)CC(=O)COc2ccc(Cl)cc2)cc1 | -79* | -21 | 11 | i | -5 | 101
COc1ccc(C(CNC(=O)/C=C/c2c(Cl)nc3ccccn23)N(C)C)cc1 (centres undefined) | 10 | -7 | -1 | + | 7.6* | 92
COc1cccc2sc(Nc3nnc(-c4cccs4)o3)nc12 | -165* | 18 | -2 | i | 17 | 96
Cc1ccccc1-c1cc2nc(NCCN3CCCC3)n(C)c(=O)c2s1 | x | x | -37 | x | x | 88
CNc1cncc(-c2cccnc2)n1 | x | x | 12 | x | x | 96
Nc1[nH]c2cc([N+](=O)[O-])ccc2c1-c1ccccn1 | u | 6 | -133 | + | 51 | 166
C=CCc1c(C)[nH]c(=S)c(C#N)c1C | 22 | 83* | 19 | i | -1 | 91
O=C(Nc1nnc([C@@H]2C[C@H](O)[C@@H](CO)O2)s1)c1cccc(Cl)c1 | x | x | 1 | x | x | 100
COc1ccccc1/C=C/C=N/n1c(-c2ccncc2)n[nH]c1=S | 9 | 79* | -28 | u | 32 | 92
Cc1ccc(C(=O)Nc2nnc(CC(=O)N/N=C/c3ccc(O)c(O)c3)s2)cc1 | 3 | -11 | -30 | x | x | 90
CN(CC(=O)NCC1CCCO1)S(=O)(=O)c1ccc2ccccc2c1 (centres undefined) | x | x | -6 | x | x | 101
Cn1c(=O)c2c(-c3ccccc3)n(-c3cccc(O)c3)cc2n(C)c1=O | x | x | 19 | x | x | 93
CCCCn1nnnc1C(c1ccc(OC)cc1)N1CCN(C/C=C/c2ccccc2)CC1 (centres undefined) | x | x | 0 | x | x | 96
Cc1ccc(-n2cc(C(C)(C)C)[nH]c2=S)cc1 | 26 | 93* | -27 | i | -6 | 96
SMILES | AI-2 QS mod | PHOSPHO1 block | MLLE-PAM2 inh | PABP FP inh | eIF4H FP inh | ABCB6 inh 2
Oc1ccc(C[C@H]2CN([C@@H](Cc3cccc(O)c3)CN3CCC[C@@H]3CN3C(=S)NC[C@@H]3Cc3ccccc3)C(=S)N2CC2CCCCC2)cc1 | x | x | 13 | x | x | 100
Cc1cc(C(=O)CSc2nc3ccccc3[nH]2)c(C)n1Cc1ccco1 | 6 | -1 | -80 | + | 87* | 87
Cc1ccnc(SC2CC(=O)N(c3ccc(C(C)C)cc3)C2=O)n1 (centres undefined) | -5 | 34 | 12 | i | 16 | 101
Oc1ccc2ccccc2c1CN1CCOCC1 | 6 | 74* | 15 | i | -2 | 99
Clc1ccccc1-c1nnc2sc(-c3ccc(Br)o3)nn12 | 13 | 80* | -28 | i | 7 | 94
O=C1C(=C2CCCCC2)SC(=S)N1Cc1ccco1 | 3 | 70* | 21 | i | 4 | 99
CCc1nc2ccc(C(=O)NCCOc3ccc(OC)cc3)cn2c1N(CC)CCN(C)C | x | x | -25 | x | x | 102
COc1ccc(CNC(=O)[C@H](C)NC(=O)N2CCn3c2nc2ccccc23)cc1 | 17 | 70* | -15 | x | x | 93
CCOC(=O)C1=C[C@@H](C(C)(C)C)N(S(=O)(=O)c2ccc(C)cc2)[C@H]1c1ccc(F)cc1 | x | x | -13 | x | x | 97
O=C(CC1SC(N2CCOCC2)=NC1=O)Nc1cc([N+](=O)[O-])ccc1Cl (centres undefined) | 5 | 4 | 17 | + | u | 91
N#CC1=C2N=C(N)c3ccccc3N2C2=C(C(=O)CCC2)C1c1ccccc1F (centres undefined) | 29 | 27 | 87 | u | u | 108
Cc1nnc(SCC(=O)Nc2ccc(N3CCOCC3)cc2)o1 | 35 | 63* | -109 | i | -15 | 91
O=C(NC(=S)Nc1cccc2cccnc12)c1ccccc1 | -6 | -14 | 39* | i | 4 | 111
CCC(c1nnc(SCC(=O)NCCc2ccc(Cl)cc2Cl)o1)N(C)C (centres undefined) | -6 | 67* | 21 | i | 0 | 90
CCCSc1nnc(-c2ccccc2N)c(=O)[nH]1 | 16 | 1 | 1 | i | 1 | 104
O=C1c2ccccc2C(=O)c2c(NCc3cccnc3)cccc21 | 9 | 20 | -24 | i | 11 | 110
Cc1cc(C(=O)COc2cccnc2[N+](=O)[O-])c(C)n1Cc1cccs1 | 1 | 27 | 13 | i | 106* | 97
O=C(Cc1cccs1)NNC(=O)c1ccc(F)cc1 | 15 | -7 | -9 | + | u | 102
CCCc1nc2sc3ccccc3c(=O)c2c(=O)n1Cc1ccco1 | x | 32 | 27 | + | 64* | 100
COC(=O)c1ccc(-n2nnnc2SC)cc1 | 16 | 81* | 35 | i | -8 | 103
Cc1cccc(Nc2n[nH]c(=S)s2)c1C | -1 | 100* | 30 | i | -4 | 98
CCCCCCCCN1C(=O)[C@H](CC(=O)NCC2CCCCC2)C[C@@]2(C(=O)OC)CCCCC=C12 | x | x | x | x | x | 98
CC(=O)c1c2c3c(c(Br)ccc3n(C)c1=O)C(=O)c1ccccc1-2 | 10 | 41 | 59* | x | x | 106
Cc1ccc(C)c2sc(N)nc12 | 4 | 48 | 16 | i | -9 | 93
